From PubChem BioAssay (Tox21)
Results filed as inconclusive are left out. Where a call stands in place of a potency, no number is given. Activity calls are given as the source filed them. Calls follow the shape of the dose curve; as a rule, active = well fitted inhibition curve with a large enough effect in the repeat runs; inconclusive = weak or mixed curves, or effect the other way; inactive = no such curve, though single readings can be large or run the other way.

Biological target: Nuclear receptor subfamily 1 group I member 3 (Homo sapiens) (UniProt Q14994)
Assay: qHTS assay to identify small molecule antagonists of the constitutive androstane receptor (CAR) signaling pathway (AID 1224838);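 also: HepG2 cells stably expressing hCAR with CYP2B6 luciferase reporter stimulated by CITCO; nearly all actives have a fitted effect of over 40% in size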
Conditions: HepG2-CYP2B6-hCAR luciferase, CITCO-stimulated, 24 h; series mostly up to 92.4 µM
From the text: U.S. Tox21 Program National Center for Advancing Translational Sciences [NCATS] NIH Chemical Genomics Center [NCGC] U.S. Environmental Protection Agency [EPA] National Institutes of Environmental Health Sciences [NIEHS] National Toxicology Program [NTP] U.S. Food and Drug Administration [FDA] Tox21 Assay Overview: The constitutive androstane receptor (CAR) is a nuclear receptor which regulates multiple drug metabolizing enzymes (DMEs) and transporters. Activating CAR will generally increase the transcription and subsequent translation of CYP2B6 and CYP3A4. These two DMEs represent about 50% of the drug metabolizing potential in the body. When CAR is deactivated, the metabolizing potential in the body will decrease, subsequently increasing the toxicity in the body or lowering the therapeutic potential of a pro-drug. Recently, there have also been studies performed indicating CARs role in energy metabolism and cancer therapy. Therefore, inhibiting CARs activity could have a potential effect on diabetes and cancer. Identifying environmental toxins and compounds which modulate CAR, through the use of the Tox21 10K compound collection, will be an important step in determining the toxicity and potential therapeutic effects these factors will have on the human body.
Tox21 Assay Protocol Summary: A double-stable (hCAR and CYP2B6-2.2kb) transfected cell line, derived from human hepatoma (HepG2) cells, was utilized for the duration of the quantitative high-throughput screens. The HepG2-CYP2B6-hCAR cells suspended in DMEM culture medium supplemented with 10% FBS, 5 ug/mL blasticidin, 0.5 mg/mL geneticin, 100 U/mL penicillin and 100 ug/mL streptomycin were dispensed at 2500 cells/4 uL/well in 1536-well white solid bottom plates using a Multidrop Combi. After the assay plates were incubated at 37 C/5% CO2 for 4 hrs, 23 nL of compounds at 15 concentrations (from 5-48 columns) or positive control (from 1 to 4 columns) were transferred to the assay plates using a Pintool station. One uL of CITCO, was added using a Flying Reagent Dispenser to generate a final concentration of 50 nM CITCO inside each well. After a 24 hr incubation period at 37 C/5% CO2, four uL of ONE-Glo reagent was added into the assay plates using a Flying Reagent Dispenser. After a 30 min incubation period at room temperature, the luminescence intensity in the assay plates was measured using a ViewLux plate reader.
Potency is read from the fitted curve at half-maximal effect.

Sequence of Nuclear receptor subfamily 1 group I member 3 (Homo sapiens) (Q14994 whole entry, looked up): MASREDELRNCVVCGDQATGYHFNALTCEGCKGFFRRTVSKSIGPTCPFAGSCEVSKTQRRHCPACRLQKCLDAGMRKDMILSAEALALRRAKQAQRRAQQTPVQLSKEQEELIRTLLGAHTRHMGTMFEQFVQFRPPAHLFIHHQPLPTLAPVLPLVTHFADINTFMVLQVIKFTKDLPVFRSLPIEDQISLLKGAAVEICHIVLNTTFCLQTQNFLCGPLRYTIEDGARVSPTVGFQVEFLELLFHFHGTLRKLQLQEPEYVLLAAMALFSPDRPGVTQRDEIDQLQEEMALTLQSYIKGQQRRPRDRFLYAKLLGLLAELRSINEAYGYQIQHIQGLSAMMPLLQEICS

| Compound | Potency | activity, negative = inhibition |
| --- | --- | --- |
| OCCN1CCN(CCO)CC1 | inactive |  |
| CCOC(=O)CS | 56 µM (active) |  |
| COc1ccc2nc(NC(=O)Nc3ccccc3)sc2c1 | inactive |  |
| O=C(O[C@@H](C(=O)O)[C@@H](OC(=O)c1ccccc1)C(=O)O)c1ccccc1 | inactive |  |
| CCN(CC)CCOc1ccc(Cc2ccccc2)cc1 | inactive |  |
| CC(C)NC[C@@H](O)COc1cccc2ccccc12 | inactive |  |
| CC(C)Nc1nc(N)nc(Cl)n1 | inactive |  |
| CN1CCN(N)CC1 | inactive |  |
| O=C(O)[C@@H]1CSCN1 | inactive |  |
| CCCOc1ccc2c(c1)CC[C@@H]1[C@@H]2CC[C@]2(C)C(OC)CC[C@@H]12 (stereo not given in full) | inactive |  |
| Clc1cccc(-c2cc(Cl)cc(Cl)c2)c1 | inactive |  |
| O=C(CCCl)NCc1ccccc1 | inactive |  |
| Cc1onc(-c2ccccc2)c1C(=O)Cl | inactive |  |
| O=Cc1ccc(O)c(O)c1O | inactive |  |
| CC(=O)N[C@@H](CC(C)C)C(=O)O | inactive |  |
| CCCCC1CCC(=O)O1 (stereo not given) | inactive |  |
| CC(C)=CCCC(C)CCOC=O (stereo not given) | inactive |  |
| NS(=O)(=O)c1cc(-c2nn[nH]n2)c(NCc2cccs2)cc1Cl | 23.7 µM (active) |  |
| NC(=O)Cc1cccc(C(=O)c2ccccc2)c1N | inactive |  |
| Cc1cccc(C)c1NC(=O)CN1CCCCCC1 | inactive |  |

| Compound | Potency | activity, negative = inhibition |
| --- | --- | --- |
| CCC/C=C/CO | inactive |  |
| CC(C)(CO)[C@@H](O)C(=O)NCCC(=O)O | inactive |  |
| CCCCCCCCCC#N | inactive |  |
| NC1=NCC2c3ccccc3Cc3ccccc3N12 (stereo not given) | inactive |  |
| CC(C)NCC(O)COc1ccc(CCOCC2CC2)cc1 (stereo not given) | inactive |  |
| Cc1ccc([N+](=O)[O-])cc1Cl | inactive |  |
| Cc1ccc([N+](=O)[O-])c(N)c1 | inactive |  |
| NC(=O)NS(=O)(=O)c1ccc(Cl)cc1 | inactive |  |
| Cc1cn([C@@H]2O[C@H](CO)[C@@H](O)[C@@H]2F)c(=O)[nH]c1=O | inactive |  |
| CCN(CC)C(=O)N(CC)CC | inactive |  |
| CC(C)CC(=O)OCc1ccccc1 | inactive |  |
| C=Cc1ccccc1 | inactive |  |
| C=O | inactive |  |
| CN1CCN(c2c(F)cc3c(=O)c(C(=O)O)cn4c3c2SCC4)CC1 | inactive |  |
| CN(CCCN1c2ccccc2CCc2ccccc21)CC(=O)c1ccc(Cl)cc1 | inactive |  |
| C[C@@H]1CN(c2c(F)c(F)c3c(=O)c(C(=O)O)cn(C4CC4)c3c2F)C[C@H](C)N1 |  | 14.9% [at 19 µM] (inactive) |
| CC1=C2[C@H](/C=C(\C)C(=O)O)CC[C@@H](C)[C@H]2CC1 | inactive |  |
| COc1nc(C)nc(NC(=O)NS(=O)(=O)c2ccccc2OCCCl)n1 | inactive |  |
| Cc1c(-c2ccccc2)oc2c(C(=O)OCCN3CCCCC3)cccc2c1=O | inactive |  |
| CO[C@@]1(NC(=O)CSCC#N)C(=O)N2C(C(=O)O)=C(CSc3nnnn3C)CS[C@@H]21 | inactive |  |
